RE007 growth inh – qHTS Assay for Inhibitors of the HIV-1 protein Vpr. S. pombe RE007 Vpr strain, BacTiter-Glo ATP luminescence, 24 h. Potency, µM (series often up to 92.2 µM), without a hit: top-dose activity change, negative = less growth, hits mostly inhibitors. actives 0.21% (n = 360,000); active means well fitted falling curve with a large enough effect; inconclusive means small, poorly fitted or top-dose-only effect; inactive means no such curve, though single readings can be large or run the other way; further: on the % scale 0 is the no-effect control and ±100 the full control effect; nearly all actives have a fitted effect of over 50% in size
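Fission yeast RE007 carrying one integrated HIV-1 vpr copy, seeded at OD 0.01 in PMG+AL medium with 23 nL pinned compound. Grown 24 h at 30 degrees; viability read by BacTiter-Glo luminescence after 5 min.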
Sm TGR block – qHTS Assay for the Inhibitors of Schistosoma Mansoni Peroxiredoxins. Schistosoma mansoni thioredoxin glutathione reductase (TGR), Q962Y6. purified TGR, DTNB reduction, TNB absorbance 405 nm. Potency, µM (doses to about 114 µM), for inactives: at the highest dose activity change, negative = inhibition, hits mostly inhibitors. actives 3% (n = 360,000). AID 485364, 2010; further: on the % scale 0 is the no-effect control and ±100 the full control effect; nearly all actives have a fitted effect of over 60% in size
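Kinetic colorimetric format: TGR-catalysed, NADPH-driven DTNB reduction monitored via TNB absorbance. Enzyme dispensed at 20 nM; compound exposure 15 min at room temperature before reaction start.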
AmpC no deterg – qHTS Inhibitors of AmpC Beta-Lactamase (assay without detergent). P00811. AmpC nitrocefin hydrolysis, absorbance 480 nm, 0.0001% Triton. Potency, µM (titrated, usually from 57.1 µM), for the others: at the top dose activity change, negative = inhibition, usual class: inhibitors. actives 0.52% (n = 330,000). AID 485341, 2010;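 further: plate controls were no compound for no effect and no enzyme for full effect; nearly all actives have a fitted effect of over 20% in size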
Target sequence (P00811 whole entry, looked up): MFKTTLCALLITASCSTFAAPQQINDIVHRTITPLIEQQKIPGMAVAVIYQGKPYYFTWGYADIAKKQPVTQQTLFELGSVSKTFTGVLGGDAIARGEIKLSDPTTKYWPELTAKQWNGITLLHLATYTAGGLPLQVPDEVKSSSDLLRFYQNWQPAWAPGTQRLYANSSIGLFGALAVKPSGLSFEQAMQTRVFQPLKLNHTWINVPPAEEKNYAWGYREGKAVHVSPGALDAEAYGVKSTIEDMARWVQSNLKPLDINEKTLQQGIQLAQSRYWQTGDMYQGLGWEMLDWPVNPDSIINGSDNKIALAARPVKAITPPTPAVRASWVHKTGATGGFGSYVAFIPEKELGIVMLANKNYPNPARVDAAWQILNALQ
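20 mM phosphate pH 7.0 + 0.01% (detergent screen) or 0.0001% Triton X-100; 5.3 nM AmpC reagent; cpd preinc 15 min RT; nitrocefin (800 uM stock) to start; A480 q20 s × 4 min; Activity was normalised to no-enzyme and no-compound control wells.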
SARS PLpro yeast – qHTS of Yeast-based Assay for SARS-CoV PLP; S. cerevisiae expressing SARS-CoV PLpro, growth rescue; Potency, µM (top dose mostly 32.9 µM), inactives show top-dose activity, positive = growth rescue, most hits filed as activators; actives 0.19% (n = 330,000); AID 485353, 2010; calls by dose curve; further: 0% is about no effect; nearly all actives have a fitted effect of over 55% in size
TbPYK inhibitor – qHTS of Trypanosoma Brucei Inhibitors; TbPYK enzyme, Kinase-Glo Plus ATP luminescence, 45 min; Potency, µM (top dose mostly 76.8 µM), inactives show top-dose activity, negative = inhibition, most hits filed as inhibitors; actives 0.12% (n = 410,000); further: on the % scale 0 is the no-effect control and ±100 the full control effect; nearly all actives have a fitted effect of over 50% in size
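In this concentration-response screen, enzyme-free wells defined baseline while DMSO plates tracked drift. Each reaction combined TbPYK, substrate, compound and 130 uM ADP for 45 min at room temperature. Kinase-Glo Plus luminescence gave the signal.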
AmpC detergent – qHTS Inhibitors of AmpC Beta-Lactamase (assay with detergent). P00811. AmpC hydrolysis of nitrocefin, absorbance 480 nm, 0.01% Triton. Potency, µM (series often up to 114 µM), for inactives: at the highest dose activity change, negative = inhibition, hits mostly inhibitors. actives 0.041% (n = 370,000);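 further: 0% = no-compound wells and -100% = no-enzyme wells; nearly all actives have a fitted effect of over 25% in size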
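20 mM phosphate pH 7.0 + 0.01% (detergent screen) or 0.0001% Triton X-100; 5.3 nM AmpC reagent; cpd preinc 15 min RT; nitrocefin (800 uM stock) to start; A480 q20 s × 4 min; Activity was normalised to no-enzyme and no-compound control wells.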
Active calls of the source: *; ? = inconclusive; · = no result given; [ ] = dose if it differs, or a comment. Rows were chosen to be rich in hits. Some 3.3% of all compounds tested hit in one or more screens of this group. Unless noted, the call rests on the fitted dose curve; in most records, active means well fitted curve in the direction sought with a large enough effect; inconclusive means small, poorly fitted or top-dose-only effect, or another doubt; inactive means no such curve, though single readings can be large; an effect the other way counts as inactive or inconclusive. Potency means the concentration at half of the fitted maximal effect.

SMILES | RE007 growth inh | Sm TGR block | AmpC no deterg | SARS PLpro yeast | TbPYK inhibitor | AmpC detergent
CCOC(=O)c1c(NC(=O)CSc2cn(CCNC(=O)c3ccc(OC)cc3)c3ccccc23)sc2c1CCCC2 | · | 8.7% | · | · | 2.3% | -0.1%
Cc1ccc(C(=O)N/N=C/c2ccc(-c3ccc(Br)cc3[N+](=O)[O-])o2)o1 | -8.2% | 50.1µM* | -35.8% | -2.9% | -7.7% | 4.2%
COC(=O)c1c(NC(=O)C2CC2)sc2c1CCCC2 | -6.7% | 4.1% | 44.7µM* | -11.9% | -3.7% | ?
O=c1c2c3c(sc2n2cnnc2n1-c1ccccc1)N(Cc1ccccc1)CCC3 | -1.9% | 25.1µM* | 36.6% | -2.0% | -22.2% | ?
O=c1cc(C(F)(F)F)[nH]c(=S)n1-c1ccccc1 | 2.7% | 22.4µM* | -8.8% | 0.2% | ? | 5.5%
CC(=O)NCc1ccc(C(=O)CSc2nnc(-c3ccncc3)n2Cc2ccccc2)o1 | 3.9% | 35.5µM* | 69.8% | 2.2% | ? | -12.2%
Cc1cccc(NC(=O)c2ccc(-c3ccccc3[N+](=O)[O-])o2)c1 | -17.4% | 3.55µM* | -31.3% | -3.2% | -2.3% | 2.0%
CCOC(=O)Cc1cc(C(=O)Nc2ccc(Br)cc2)sc1-c1ccc(C)cc1 | · | 4.0% | · | · | 5.7% | 26.8%
COc1ccc(N2C(=O)CC(Sc3n[nH]c(-c4cccc(C)c4)n3)C2=O)cc1 (stereo not drawn) | 20µM* | 0.316µM* | -27.3% | -4.3% | -14.4% | -1.1%
CC(=O)c1ccc(NC(=O)c2ccc([N+](=O)[O-])o2)cc1 | -26.5% | 28.2µM* | -9.6% | -16.0% | -1.0% | -8.0%
O=C(C1CCN(Cc2ccccc2)CC1)N1CCCC1 | 19.7% | 3.7% | -8.3% | 21.5% | 6.6% | -0.6%
CCC(Cn1nnc2ccccc2c1=O)NC(=O)Nc1ccccc1OC (stereo not drawn) | · | 3.0% | · | · | -2.0% | 18.4%
CCS(=O)(=O)c1ncc(Cl)c(C(=O)Nc2ccccc2OC)n1 | 13.1% | 0.0% | -14.3% | -0.2% | 2.0% | -15.1%
Cn1c(C(C#N)C2=C(Cl)C(=O)N(c3ccccc3)C2=O)nc2ccccc21 (stereo not drawn) | · | 44.7µM* | -19.4% | -14.9% | · | ?
CC(=O)c1cc(F)c(N2CCN(C(=O)Cc3ccccc3)CC2)cc1C | -9.7% | 28.2µM* | 17.9% | -2.9% | -12.4% | 8.1%
Cc1ccc(NC(=S)Nc2ccc(S(=O)(=O)N3CCOCC3)cc2)cc1S(=O)(=O)N1CCOCC1 | 50.3% | 15.8µM* | -55.5% | 2.1% | -7.7% | -7.9%
CN1CCOc2ccc(S(=O)(=O)N3CCN(S(=O)(=O)c4c(F)cccc4F)CC3)cc21 | · | -4.3% | -11.4% | 2.6% | · | -10.5%
Cc1ccc(N2C(=O)NC(=O)/C(=C\c3ccc([N+](=O)[O-])o3)C2=O)cc1 | · | 8.91µM* | -28.5% | -1.8% | · | 0.0%
COc1cccc(C2CC(c3c(F)cccc3Cl)n3nc(N)nc3N2)c1 (stereo not drawn) | 10.2% | 0.0% | 0.2% | 8.8% | -9.7% | 4.6%
Cc1ccc(C)c2[nH]c(=O)c(CN(Cc3nnnn3C3CCCCC3)CC3CCCO3)cc12 (stereo not drawn) | 14.1% | ? | -0.7% | -0.3% | 7.3% | 0.8%
c1ccc(-c2noc(C3CCCCC3)n2)nc1 | 35.5µM* | -4.3% | -17.7% | 3.4% | 2.6% | -2.3%
O=C(NC(=S)Nc1ccc(N2CCCCC2)cc1)c1cccs1 | ? | 39.8µM* | -56.7% | -16.2% | 6.6% | 0.6%
O=C(NCc1ccc(F)cc1)c1cc2cccc3c2n1CCS3 | · | 22.7% | · | · | -2.5% | 8.6%
COc1ccc(NC(=O)/C(C#N)=C\c2ccc(N3CCOCC3)o2)cc1 | -10.1% | 44.7µM* | 0.3% | -1.1% | -12.8% | 6.5%
CCN(CC)CCCN1C(=O)C(O)=C(C(=O)c2ccco2)C1c1ccc(C)o1 (stereo not drawn) | 21.6% | · | · | · | -2.4% | ·
SMILES | RE007 growth inh | Sm TGR block | AmpC no deterg | SARS PLpro yeast | TbPYK inhibitor | AmpC detergent
COC(=O)c1ccc(N2C(=O)CC(Sc3n[nH]c(C)n3)C2=O)cc1 (stereo not drawn) | -93.1% | 1.41µM* | -5.9% | -15.9% | ? | -9.0%
C/C(=N/NC(=O)CSc1nc2ccccc2n1C)c1ccco1 | 0.6% | 0.6% | -26.9% | -0.9% | -2.5% | 2.7%
Cc1cccc(-c2nc(C(N)=O)c3c(n2)n(-c2ccc4c(c2)OCO4)c(=O)n3C)c1 | · | 1.9% | · | · | -7.1% | 2.7%
CC(=O)Nc1ccc(NC(=O)CSc2ccc(-c3ccco3)nn2)cc1 | 18.2% | 8.91µM* | -28.2% | -0.1% | -27.9% | 4.1%
COc1ccc(C(=O)Nc2ccc3nc(C)c(C)nc3c2)cc1 | -0.3% | 0.7% | -9.0% | -3.5% | -2.1% | 1.4%
COc1ccccc1/C=C/C(=O)NCC(=O)N1CCC(N(C)C2CCCC2)CC1 | -0.2% | -20.8% | 4.7% | 0.2% | -3.3% | 0.0%
COc1cc(SC)ccc1C(=O)Nc1c(C)cccc1C | 18.5% | 3.8%[57.1 µM] | -9.9% | -2.3% | 0.6% | -3.4%
CCCCN(C)Cc1c(C(=O)N2CCc3ccccc3C2)nc2ccc(Cl)cn12 | -12.3% | 44.7µM* | 37.3% | 0.2% | 4.2% | -4.7%
CCC(=O)N1CCc2cc(Br)cc(S(=O)(=O)CCC(=O)NCCc3ccc(Cl)cc3)c21 | · | -3.7% | · | · | 4.2% | 4.9%
CN=c1scc(C)n1/N=C/c1ccc(O)c(O)c1O | ? | 22.4µM* | -37.1% | -11.0% | ? | 5.9%
CCN(CC)S(=O)(=O)c1cccc(NC(=O)/C=C/c2ccc([N+](=O)[O-])cc2)c1 | -3.0% | -11.2% | -33.1% | 11.1% | 0.5% | ?
Cc1ccc(CNS(=O)(=O)c2c(C)nc3sc(C)cn3c2=O)cc1 | · | -6.5% | · | · | -2.9% | -10.0%
CC1=C(C(=O)Nc2ccc(F)cc2)C(c2ccc(N(C)C)cc2)NC(=O)N1 (stereo not drawn) | · | 1.4% | · | · | 3.9% | 12.7%
CCc1cccc2c(C(=O)CSc3nncn3-c3ccccc3OC)c[nH]c12 | 4.1% | -0.6% | -4.3% | 12.6µM* | -0.2% | ?
O=C(CSc1nnc(-c2ccncc2)n1Cc1ccco1)OC1CCCCC1 | -2.6% | 39.8µM* | 33.4% | 0.0% | -1.5% | 6.8%
O=C(Nc1ccc(CN2CCOCC2)cc1)c1ccc(-c2ccc(Cl)cc2Cl)o1 | 10.9% | 50.1µM* | 116.4% | -1.0% | 2.4% | -0.2%
COc1ccccc1N1CCN(c2ccc(=O)n(CC(=O)NCc3ccc(F)cc3)n2)CC1 | · | -9.2% | · | · | 3.3% | -12.0%
Brc1ccc2c(c1)C(OC1CN3CCC1CC3)c1ccccc1CS2 (stereo not drawn) | 13.7% | 89.1µM* | 124.7% | 6.6% | 5.2% | -13.5%
c1ccc(-c2noc(-c3ccc4c(c3)OCO4)n2)nc1 | ? | -4.8% | ? | -13.9% | 11.2µM* | -1.5%
O=[N+]([O-])c1ccc(C2CC(c3ccccc3)=Nc3ccccc3S2)cc1 (stereo not drawn) | · | -14.3% | -44.5% | -6.8% | -4.1% | -5.5%
